Inconclusive results are not listed. Entries that show only a call come without a potency. Calls of active or inactive are those of the source. Calls come from the whole dose curve; as a rule, active = well fitted activation curve with a large enough effect in the repeat runs; inconclusive = weak or mixed curves; inactive = flat fitted curve, though single readings scatter.
Assay: A CellTox Green Cytotoxicity Assay to monitor cytotoxicity in HepG2 cells - 0 hour (AID 1224882); note: nearly all actives have a fitted effect of over 35% in size
Conditions: CellTox Green fluorescence; series mostly up to 76.8 µM
Summary of the method: (§1)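 Read-out is fluorescence of a cyanine dye excluded from live cells that stains DNA of dead HepG2 cells, with signal proportional to cytotoxicity. Plates were read at 0, 8, 16, 24, 32 and 40 h after compound addition.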

SMILES	outcome	cytotoxicity
O=C(CCNNC(=O)c1ccncc1)NCc1ccccc1	inactive	
CCCN1C[C@H](CSC)C[C@@H]2c3cccc4[nH]cc(c34)C[C@H]21	inactive	
CC(C)NCC(O)COc1ccc(COCCOC(C)C)cc1 (centres undefined)	inactive	
O=C(O)c1cc(Br)c(O)c(Br)c1	inactive	
C[Si](C)=O		-2.11% [at 6.97 µM] (inactive)
Oc1ccccc1-c1nnco1	inactive	
O=C1c2ccccc2C(=O)C1c1ccccc1	inactive	
CC(=O)N[C@@H](CCC(=O)O)C(=O)O	inactive	
Cc1cccc(C)c1NC(=O)c1ccccc1C(=O)O	inactive	
Oc1cn2c(n1)Nc1ccc(Cl)c(Cl)c1C2		3.67% [at 15.8 µM] (inactive)
c1ccc2c(c1)ccc1c3ccccc3ccc21	inactive	
C=C(C)C(=O)OCCOP(=O)(O)OCCOC(=O)C(=C)C	inactive	
CC(C)CCCC(C)(C)O	inactive	
CCCCCCCCSCC	inactive	
CCOc1cc(NC(C)=O)ccc1C(=O)OC	inactive	
COc1cc2c(cc1OC)[C@@H]1CC(=O)[C@@H](CC(C)C)CN1CC2	inactive	
COC(=O)c1ccccc1C(=O)c1ccc(OCCN2CCCCC2)cc1	inactive	
COc1cc(C(=S)N2CCOCC2)cc(OC)c1OC	inactive	
CC(N)C(=O)OC(C)(C)Cc1ccc(Cl)cc1 (centres undefined)	inactive	

SMILES	outcome	cytotoxicity
CCCCCCCCCCCCCC	inactive	
CCCCCCN	inactive	
CN(C)c1ccc(C=O)cc1	inactive	
O=S(=O)(O)c1cc(O)c2ccc(Nc3ccccc3)cc2c1	inactive	
CCCCOCCOC(=O)COc1nc(Cl)c(Cl)cc1Cl	inactive	
CN(CCOc1ccc(NS(C)(=O)=O)cc1)CCc1ccc(NS(C)(=O)=O)cc1	inactive	
C=COCCOCCOCCOC=C	inactive	
O=C(CCN1CCN(CCO)CC1)N1c2ccccc2Sc2ccc(C(F)(F)F)cc21	inactive	
Cc1cccc2nccnc12	inactive	
CC(C)CC(C)CC(C)CC(C)COC(=O)c1ccccc1C(=O)OCC(C)CC(C)CC(C)CC(C)C (centres undefined)	inactive	
C=CC(OCC)OCC	inactive	
CC(=O)CCCCn1c(=O)c2c(ncn2C)n(C)c1=O	inactive	
Cc1ccc2c(c1)OCC(=O)CO2	inactive	
CC1(C)S[C@@H]2[C@H](N=CN3CCCCCC3)C(=O)N2[C@H]1C(=O)O	inactive	
O=C(OCC1(COC(=O)c2cccnc2)CCCC(COC(=O)c2cccnc2)(COC(=O)c2cccnc2)C1O)c1cccnc1	inactive	
Cc1ccccc1N=O	inactive	
Cc1ccccc1OCC(O)CO (centres undefined)	inactive	
O=C(O)c1ccc(Cl)cc1Cl	inactive	

Assay: A CellTox Green Cytotoxicity Assay to monitor cytotoxicity in HepG2 cells - 32 hour (AID 1224883); note: nearly all actives have a fitted effect of over 50% in size
Conditions: CellTox Green fluorescence; series mostly up to 76.8 µM
Summary of the method: as §1

SMILES	Potency	cytotoxicity increase
O=C(CCNNC(=O)c1ccncc1)NCc1ccccc1	inactive	
CCCN1C[C@H](CSC)C[C@@H]2c3cccc4[nH]cc(c34)C[C@H]21	inactive	
CC(C)NCC(O)COc1ccc(COCCOC(C)C)cc1 (centres undefined)	inactive	
O=C(O)c1cc(Br)c(O)c(Br)c1	inactive	
C[Si](C)=O		-6.59% [at 6.97 µM] (inactive)
Oc1ccccc1-c1nnco1	inactive	
O=C1c2ccccc2C(=O)C1c1ccccc1	inactive	
CC(=O)N[C@@H](CCC(=O)O)C(=O)O	inactive	
Cc1cccc(C)c1NC(=O)c1ccccc1C(=O)O	inactive	
Oc1cn2c(n1)Nc1ccc(Cl)c(Cl)c1C2		-1.99% [at 15.8 µM] (inactive)
c1ccc2c(c1)ccc1c3ccccc3ccc21	inactive	
C=C(C)C(=O)OCCOP(=O)(O)OCCOC(=O)C(=C)C	inactive	
CC(C)CCCC(C)(C)O	inactive	
CCCCCCCCSCC	inactive	
CCOc1cc(NC(C)=O)ccc1C(=O)OC	inactive	
COc1cc2c(cc1OC)[C@@H]1CC(=O)[C@@H](CC(C)C)CN1CC2	inactive	
COC(=O)c1ccccc1C(=O)c1ccc(OCCN2CCCCC2)cc1	inactive	
COc1cc(C(=S)N2CCOCC2)cc(OC)c1OC	inactive	
CC(N)C(=O)OC(C)(C)Cc1ccc(Cl)cc1 (centres undefined)	inactive	

SMILES	Potency	cytotoxicity increase
CCCCCCCCCCCCCC	inactive	
CCCCCCN	inactive	
CN(C)c1ccc(C=O)cc1	inactive	
O=S(=O)(O)c1cc(O)c2ccc(Nc3ccccc3)cc2c1	inactive	
CCCCOCCOC(=O)COc1nc(Cl)c(Cl)cc1Cl	inactive	
CN(CCOc1ccc(NS(C)(=O)=O)cc1)CCc1ccc(NS(C)(=O)=O)cc1	inactive	
C=COCCOCCOCCOC=C	inactive	
O=C(CCN1CCN(CCO)CC1)N1c2ccccc2Sc2ccc(C(F)(F)F)cc21	inactive	
Cc1cccc2nccnc12	inactive	
CC(C)CC(C)CC(C)CC(C)COC(=O)c1ccccc1C(=O)OCC(C)CC(C)CC(C)CC(C)C (centres undefined)	inactive	
C=CC(OCC)OCC	inactive	
CC(=O)CCCCn1c(=O)c2c(ncn2C)n(C)c1=O	inactive	
Cc1ccc2c(c1)OCC(=O)CO2	inactive	
CC1(C)S[C@@H]2[C@H](N=CN3CCCCCC3)C(=O)N2[C@H]1C(=O)O	inactive	
O=C(OCC1(COC(=O)c2cccnc2)CCCC(COC(=O)c2cccnc2)(COC(=O)c2cccnc2)C1O)c1cccnc1	inactive	
Cc1ccccc1N=O	inactive	
Cc1ccccc1OCC(O)CO (centres undefined)	inactive	
O=C(O)c1ccc(Cl)cc1Cl	inactive	

— PubChem BioAssay (Tox21)
